This is a sample that favours compounds with a hit; in the whole collection about 4.3% have one here.
MCF10A rereplic: A quantitative high throughput screen for small molecules that induce DNA re-replication in MCF 10a normal breast cells. Potency, µM (titrated, usually from 46.1 µM), for the others: at the top dose activity, positive = re-replication, hits mostly activators. hit rate 2.9% among 350,000. MCF 10A DNA re-replication, Hoechst nuclear intensity, 48 h; further: potency means the concentration at half of the fitted maximal effect; % of control where 0% means no effect; nearly all actives have a fitted effect of over 50% in size
uPA generation: qHTS for Inhibitors of Cell Surface uPA Generation. hit rate 0.31% among 330,000. cell surface uPA generation assay, qHTS. Potency, µM (titrated, usually from 38.3 µM), for inactives: top-dose activity change, negative = inhibition, most hits filed as inhibitors; active means well fitted inhibition curve with a large enough effect; inconclusive means small, poorly fitted or top-dose-only effect; inactive means no such curve, though single readings can be large or run the other way; tested in mouse RAW 264.7 cells; further: potency means the concentration at half of the fitted maximal effect; on the % scale 0 is the no-effect control and ±100 the full control effect; nearly all actives have a fitted effect of over 55% in size
Giardia killer: Small Molecules that selectively kill Giardia lamblia: qHTS; activity change, % at 7.66 µM, hits read low; AID 540267, 2011; hit rate 0.15% among 340,000; Giardia lamblia trophozoite viability; in the data active means activity change below about -80%; inconclusive means between about -30% and that limit;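 further: parasites exposed to compound for two days anaerobically before the ATP read; on the % scale 0 is the no-effect control and ±100 the full control effect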
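Giardia lamblia trophozoites (100 cells/well) were incubated with compounds for 48 h at 37 deg C under anaerobic conditions. Viability was read as ATP content by one-step luminescence after 15-30 min at room temperature.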
SW480 rereplic: A quantitative high throughput screen for small molecules that induce DNA re-replication in SW480 colon adenocarcinoma cells | hit rate 1.8% among 340,000 | Potency, µM (titrated, usually from 46.1 µM), for the others: at the highest dose re-replication activation, actives largely listed as activators | SW480 DNA re-replication, Hoechst DNA content imaging, 48 h | AID 624297, 2012; further: potency means the concentration at half of the fitted maximal effect; % of control where 0% means no effect; nearly all actives have a fitted effect of over 55% in size
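Image-based read-out: total Hoechst fluorescence of nuclei (405 nm excitation, 500-530 nm emission), with hits raising the fraction of high-intensity nuclei. SW480 colon cells incubated 48 hr with compounds at 37 C.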
Active calls of the source: *; ? = inconclusive; . = no result given; ! = not confirmed by another sample; [ ] = remark or other dose. Unless noted, the call rests on the fitted dose curve; in most records, active means well fitted activation curve with a large enough effect; inconclusive means small, poorly fitted or top-dose-only effect; inactive means no such curve, though single readings can be large or run the other way.

SMILES	MCF10A rereplic	uPA generation	Giardia killer	SW480 rereplic
O=c1c2ccccc2nc(-c2cccs2)n1-c1ccccc1	19%	-5%	?	-4%
O=P(O)(O)CN1CCNCCN(CP(=O)(O)O)CCNCC1	25%	-7%	9	4.1µM*
[N-]=[N+]=CC(=O)OCC(N)C(=O)O (configuration not stated)	15%	.	.	2%
CCN(CC)Cc1c[nH]c2ccccc12	?	0%	4	5%
COc1ccc2c(c1)C(=O)N1[C@H]3c4cc(Cl)ccc4OC[C@@H]3[C@H](c3ccccc3)[C@]1(C)C(=O)N2	?	?	11	9.2µM*
CC(C)=CC1C(C(=O)OCc2coc(Cc3ccccc3)c2)C1(C)C (configuration not stated)	?	.	.	-1%
O=C1NC(=O)C2(Cc3ccccc3N3CCCC32)C(=O)N1c1ccc(Cl)cc1 (configuration not stated)	21µM*	.	9	1%
CN(CCc1ccccc1)Cc1c[nH]c2ccccc12	-6%	2.2µM*	-10	10%
CCn1c(O)c(C(=O)CC2NCCc3ccccc32)c(=O)n(CC)c1=S (configuration not stated)	21µM*	1%	6	2%
CCOP(=O)(OCC)c1nc(-c2cccc3ccccc23)oc1N1CCCCC1	?	-2%	9	?
CNC(C)C(O)c1ccc(O)cc1 (configuration not stated)	7%	.	.	0%
C/C1=C\[C@@H](C)C/C=C/[C@H]2[C@@H]3O[C@]3(C)[C@@H](C)[C@H]3[C@H](Cc4c[nH]c5ccccc45)NC(=O)[C@]32C(=O)/C=C/C(=O)[C@@H]1O	0.73µM*	0.79µM*	-20	1.2µM*
CC1OC(OC2CCC3(C)C(CCC4C3CC(O)C3(C)C(C5=CC(=O)OC5)CCC43O)C2)CC(O)C1OC1CC(O)C(OC2CC(O)C(OC3OC(CO)C(O)C(O)C3O)C(C)O2)C(C)O1 (configuration not stated)	6%	.	.	?
c1ccc(C2(c3ccccc3)CC2C2=NCCN2)cc1 (configuration not stated)	5%	.	.	1%
CCC(CC)NCc1c[nH]c2ccccc12	3%	4.5µM*	5	-2%
Cc1cccc(N2CCN(C(=O)CCNS(=O)(=O)c3ccc4c(c3)oc(=O)n4C)CC2)c1C	?	-10%	18	?
C[C@H]1CCC/C=C/[C@@H]2C[C@H](O)C[C@H]2[C@H](O)/C=C/C(=O)O1	0.65µM*!	?	-17	?
O=c1c2ccccc2nc(/C=C/c2ccc(O)cc2)n1-c1ccc(O)cc1	23µM*	9%	-3	21%
CC(C)C(=O)Nc1ccc(C(=O)NCc2cccnc2)cc1	6%	-11%	7	0.52µM*
CCC1(C)OC(c2ccccc2)=C/C(=C/C=C2C(=O)NC(=O)NC2=O)O1 (configuration not stated)	21µM*	?	6	?
CC(C)n1c(O)c(C2c3cc(Cl)ccc3Oc3[nH]c(=O)n(C(C)C)c(=O)c32)c(=O)[nH]c1=O (configuration not stated)	2.1µM*	2%	4	?
COc1ccc(-n2c(/C=C/c3ccc(O)c(OC)c3)nc3ccccc3c2=O)cc1	?	1%	-17	?
COC(=O)c1ccccc1C(=O)c1ccc(OCCN2CCCCC2)cc1	?	.	.	-6%
CCCCCC(O)C1C(=O)OC(C)C(O)\C=C/C=C\C=C/C=C\C=C(\C)C(O)C(O)C(O)CC(O)CC(O)CC(O)CC(O)CC1O (configuration not stated)	5%	.	.	-8%
N#CC1=C(N)Oc2c(c(=O)oc3ccccc23)C1c1ccncc1 (configuration not stated)	8%	11%	21	-6%
SMILES	MCF10A rereplic	uPA generation	Giardia killer	SW480 rereplic
C=C[C@@H]1CN2CC[C@H]1C[C@H]2[C@H](O)c1ccnc2ccccc12	0%	.	.	-8%
O=C(COc1ccccc1-c1ccccc1)N/N=C/c1ccccn1	?	?	-29	4%
CC1=CC2/C=C(\C)CCC(O)C(O)/C=C/C(=O)C23C(=O)NC(CC(C)C)C3C1C (configuration not stated)	?	1µM*	-28	18µM*
CC1CC(=O)c2c(cc3c(-c4c(O)cc(O)c5c(O)c6c(cc45)OC(C)CC6=O)c(O)cc(O)c3c2O)O1 (configuration not stated)	?	?	?	6.5µM*
Cc1ccc2[nH]c3c(c2c1)CN(C(=O)CN1C[C@H]2C[C@@H](C1)c1cccc(=O)n1C2)CC3	-58%	-5%	5	4.1µM*
CCCC12CN3CCN(CC(C3)/C1=N\NC(=O)c1ccncc1)C2	-4%	-2%	4	5.8µM*
CC1CC[C@@]2(NC1)OC1CC3C4CC[C@@H]5CC(O)CC[C@@]5(C)C4CC[C@]3(C)C1C2C (some centres not stated)	14%	.	.	-3%
Cc1cnc(C(=O)Nc2ccc(OC(F)(F)F)cc2)cn1	15%	?	-3	11%
COc1ccc(CNC(=O)c2ccc(C(C)C)cc2)cc1	1%	1%	7	?
O=C1Nc2ccc(Cl)cc2C(c2ccccc2Cl)=NC1O (configuration not stated)	5%	.	.	5%
COc1ccc(C(=O)Nc2ccccc2-c2nnn(CC(=O)Nc3ccc4c(c3)OCCO4)n2)cc1	16µM*	0%	0	4%
Cc1ccc2occ(CN3CC4CC(C3)c3cccc(=O)n3C4)c(=O)c2c1 (configuration not stated)	26%	-2%	12	?
COc1cc2c(cc1OC)-c1c3c(cc4c1[C@@H](C2)N(C)CC4)OCO3	?	?	0	?
S=C(S)N1CCNCC1	0%	.	.	2%
CCCCCCCCCCCCCCCC[n+]1ccccc1	?	0.71µM*!	-13	5%
COc1ccc(Cn2c(N)c(C(=O)NCc3ccco3)c3nc4ccccc4nc32)cc1	10µM*	1%	2	2.3µM*
CCO[C@H]1OC(C(=O)N2CCN(Cc3ccc4c(c3)OCO4)CC2)=C[C@@H](c2ccc(Br)cc2)[C@@H]1CCCO	?	?	-2	-6%
CCOC(=O)c1c(N2C(=O)C=CC2=O)sc(C)c1C	2.9µM*	?	-3	9.2µM*
COc1cccc(-n2c(/C=C/c3ccccn3)nc3ccccc3c2=O)c1	?	3%	-3	?
Nc1c(C(=O)Nc2ccc3c(c2)OCCO3)nnn1CCc1ccccc1	20%	7.9µM*	-8	?
On1ccccc1=S	6.5µM*	-17%	-19	10%
CCS(=O)(=O)N1CCN(C2CCC(C)CC2)CC1 (configuration not stated)	5%	-8%	-2	?
COc1ccc(/C=C2/C(=O)N(Cc3ccco3)C(=O)N(C(C)C)C2=O)cc1	18µM*	13%	8	6%
CCc1ccc(N2C(=O)NC(=O)/C(=C/c3cccn3CCOc3ccc(C(C)CC)cc3)C2=O)cc1 (configuration not stated)	13µM*	-16%	8	13µM*
CCOC(=O)C1=C(O)/C(=C/c2cc(OC)c(O)c(OC)c2)SC1=Nc1ccc(OC)cc1	16µM*	?	-14	?
CCOC(=O)c1c(N)n(Cc2ccco2)c2nc3ccccc3nc12	582%[0.0737 µM]	3%	-14	-3%
COc1c(C)cc(C(=O)C2CCCN(Cc3cccc(O)c3)C2)cc1C (configuration not stated)	6.5µM*	?	5	-16%
